The sample as a whole holds a higher share of the strongest signals than the screen did.
Columns and labels:
Test in all cases: glycan array binding signal (z-score within array); higher = stronger binding
Details in all cases: glycan notation: IUPAC condensed, linker removed; mutation: Y228A
[1] = target: Gal(b1-4)GlcNAc(b1-6)Gal(b1-4)GlcNAc
In short: (§1)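 The binding signal is a Z-score computed within each array. Data were drawn from 3228 arrays in the Consortium for Functional Glycomics database, restricted to those with a known protein sequence. Scores were averaged over arrays of the same protein sequence at different concentrations or buffers, and over linkers, and negative values can be taken as non-binding.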

[2] = target: Gal(b1-4)GlcNAc(b1-6)[Gal(b1-4)GlcNAc(b1-3)]GalNAc
In short: as §1

Gal3S(b1-3)GalNAc = target: Gal3S(b1-3)GalNAc
In short: as §1

Gal3S4S(b1-4)GlcNAc = target: Gal3S4S(b1-4)GlcNAc
In short: as §1

Gal4S6S(b1-4)GlcNAc = target: Gal4S6S(b1-4)GlcNAc
In short: as §1

Gal6S(b1-3)GlcNAc6S = target: Gal6S(b1-3)GlcNAc6S
In short: as §1

Gal6S(b1-4)Glc6S = target: Gal6S(b1-4)Glc6S
In short: as §1

[3] = target: GalNAc(b1-3)Gal(a1-4)Gal(b1-4)GlcNAc
In short: as §1

GalNAc3S(b1-4)GlcNAc = target: GalNAc3S(b1-4)GlcNAc
In short: as §1

Glc(b1-4)Glc = target: Glc(b1-4)Glc
In short: as §1

[4] = target: GlcA3S(b1-3)Gal(b1-4)GlcNAc(b1-2)Man
In short: as §1

[5] = target: GlcNAc(b1-2)[GlcNAc(b1-6)]Man(a1-6)[GlcNAc(b1-2)Man(a1-3)]Man(b1-4)GlcNAc(b1-4)[Fuc(a1-6)]GlcNAc
In short: as §1

[6] = target: GlcNAc(b1-3)Gal(b1-4)GlcNAc(b1-3)Gal(b1-4)GlcNAc(b1-3)Gal(b1-4)GlcNAc(b1-2)Man(a1-3)[GlcNAc(b1-3)Gal(b1-4)GlcNAc(b1-3)Gal(b1-4)GlcNAc(b1-3)Gal(b1-4)GlcNAc(b1-2)Man(a1-6)]Man(b1-4)GlcNAc(b1-4)[Fuc(a1-6)]GlcNAc
In short: as §1

[7] = target: GlcNAc(b1-3)[GlcNAc(b1-6)]Gal(b1-4)GlcNAc
In short: as §1

[8] = target: GlcNAc(b1-3)[GlcNAc(b1-6)]GalNAc
In short: as §1

[9] = target: Man(a1-2)Man(a1-2)Man(a1-6)[Man(a1-3)]Man
In short: as §1

[10] = target: Man(a1-3)[Man(a1-6)]Man(a1-6)[Man(a1-3)]Man
In short: as §1

[11] = target: Neu5Ac(a2-3)Gal(b1-3)GlcNAc(b1-3)Gal(b1-3)GlcNAc
In short: as §1

[12] = target: Neu5Ac(a2-3)Gal(b1-3)[Neu5Ac(a2-6)]GlcNAc(b1-3)[Fuc(a1-3)[Gal(b1-4)]GlcNAc(b1-6)]Gal(b1-4)Glc
In short: as §1

[13] = target: Neu5Ac(a2-3)Gal(b1-4)GlcNAc(b1-2)Man(a1-3)[Neu5Ac(a2-6)Gal(b1-4)GlcNAc(b1-2)Man(a1-6)]Man(b1-4)GlcNAc(b1-4)GlcNAc
In short: as §1

[14] = target: Neu5Ac(a2-3)Gal(b1-4)GlcNAc(b1-3)Gal
In short: as §1

[15] = target: Neu5Ac(a2-3)Gal(b1-4)[Fuc(a1-3)]GlcNAc
In short: as §1

[16] = target: Neu5Ac(a2-6)Gal(b1-4)GlcNAc(b1-3)Gal(b1-4)GlcNAc(b1-3)Gal(b1-4)GlcNAc
In short: as §1

[17] = target: Neu5Gc(a2-3)Gal(b1-3)GlcNAc
In short: as §1

[18] = target: Neu5Gc(a2-3)Gal(b1-3)[Fuc(a1-4)]GlcNAc
In short: as §1

B1: Epa1-NP-mutant-Y228A (Candida glabrata), Q6VBJ0 (protein)
chain: MILNPALFLNKCVCIYTTLILLLLTNGGYATSSNDISLASKDPTTFPLGCSPDITTPKKGLSMELYSYDFRKKGSYPCWDAAYLDPNYPRTGYKSHRLLAKVDGVTGNINFYYHATKGCTPQLGHLPASYNYPKPLTMTNFTMLLYGYFRPKVTGFHTFTISADDLLFVNFGAGNAFDCCRRDSSADHFGNYQAYAIWGSKTAKDELTVHLDAGVYYPIRLFYNNREADGALSFTFKTESNENTVSDFSEYFFSLDDTEEGCPGLISYDSSCASVKTSKIIGIDYHTETPNENLVPITKTIYHLGIPCTGTTTTPLCGSGFYDPLANKCVTINTSSTSSVTKTTSHTTSKEVSFHSSISSQKTLIPKSIPSPYGPIKSQSIPTEMETSSEISSSEYAFSDVISTPSHSPYTKKHSSLNSSSYTSTVIHSLTSYSISQGIFSTSLSEQNITSKSSTDKFSTATSMSNNITQSSIIISQFSTNNENYTTTSMHTSSDKISTETLNNSISTTTSILFSNSSTILKNNTTIISSDKDTHYHPVNPTIVCSTNKTEIICASITQPSISNSNNHWSSSVLKFNSTTVRSTLPSSAGSNETSINVPFSSSTESNTSTSSTSTSNSKMVRSTLPSSAGSNETSISVPFSSSTESNTSTSSTSTSNSKMVRSTLPSSAGSNETSINVPFSSSTESNTSTSSTSTSNSKTVRSTPFSSAGIIMTSLSQRNNKSASSYASSNSKCYNTADSCRKVHSTPSYLLTSSYTSEGVDYDCSLVSTKLKINDTNCVNNKHTTKSCLKTSVTTTIPTLEIKTARKSSSNTIGLHSYPTSSPNKSISSAPIIGYISSFKTIKTASPSYQTSDLTTITTITSLNNPGSTAVENTHESNDKSRKTSSNDISSKHSVIKETKDAVESSNKSHQTNTLKCSSIIIASSSHNSYESLGGTTLTLTLSKVYSPQNNDTLPFLEISEVNPSRTVLPESSKMMQYLTSTEERNKTARNTIATNIVSISTFHFEGEGNAIRMGYTQLLLMLIGIIVMNIGT
Question: Which results are given for B1?
Answer: glycan array binding signal (z-score) [1]: 2.72; glycan array binding signal (z-score) [2]: 0.637; glycan array binding signal (z-score) (Gal3S(b1-3)GalNAc): -0.153; glycan array binding signal (z-score) (Gal3S4S(b1-4)GlcNAc): -0.259; glycan array binding signal (z-score) (Gal4S6S(b1-4)GlcNAc): -0.16; glycan array binding signal (z-score) (Gal6S(b1-3)GlcNAc6S): 5.91; glycan array binding signal (z-score) (Gal6S(b1-4)Glc6S): 4.82; glycan array binding signal (z-score) [3]: -0.145; glycan array binding signal (z-score) (GalNAc3S(b1-4)GlcNAc): -0.321; glycan array binding signal (z-score) (Glc(b1-4)Glc): -0.246; glycan array binding signal (z-score) [4]: -0.24; glycan array binding signal (z-score) [5]: 0.217; glycan array binding signal (z-score) [6]: -0.139; glycan array binding signal (z-score) [7]: -0.235; glycan array binding signal (z-score) [8]: -0.277; glycan array binding signal (z-score) [9]: -0.127; glycan array binding signal (z-score) [10]: -0.287; glycan array binding signal (z-score) [11]: -0.295; glycan array binding signal (z-score) [12]: -0.172; glycan array binding signal (z-score) [13]: -0.237; glycan array binding signal (z-score) [14]: -0.11; glycan array binding signal (z-score) [15]: -0.209; glycan array binding signal (z-score) [16]: -0.307; glycan array binding signal (z-score) [17]: -0.069; glycan array binding signal (z-score) [18]: -0.119
